# According to PubChem BioAssay (NCI):
# This is part of a sample that, as a whole, favours compounds with a hit. Of some 83,000 tested, about 20% had one in any assay.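 Negative percent growth values reflect cell death: -40 means 40% of the cells present at the start died, and -100 means all died.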 A number with no mark means an inactive call. Calls of active or inactive are those of the source. How the source made its calls: active means growth percent below 10; inactive means the rest.
# Columns and labels:
# Experiment in all cases: NCI-60 one-dose screen, 48 h (100 = growth as untreated, 0 = no growth, -100 = all killed)
# Conditions in all cases: 10 µM unless noted
# SK-MEL-2 melanoma = tested on: SK-MEL-2 melanoma
# EKVX NSCLC = tested on: EKVX NSCLC
# SN12C renal = tested on: SN12C renal
# UO-31 renal = tested on: UO-31 renal
# TK-10 renal = tested on: TK-10 renal
# ACHN renal = tested on: ACHN renal
# CAKI-1 renal = tested on: CAKI-1 renal
# A498 renal = tested on: A498 renal
# CCRF-CEM leukemia = tested on: CCRF-CEM leukemia
# MOLT-4 leukemia = tested on: MOLT-4 leukemia
Structure (SMILES),growth (SK-MEL-2 melanoma),growth (EKVX NSCLC),growth (SN12C renal),growth (UO-31 renal),growth (TK-10 renal),growth (ACHN renal),growth (CAKI-1 renal),growth (A498 renal),growth (CCRF-CEM leukemia),growth (MOLT-4 leukemia)
CCCN1C=C/C(=C\C(=O)n2ccc3ccccc32)c2ccccc21,105%,56.5%,84.1%,53%,105%,82.8%,60.1%,92.9%,73.3%,76.5%
O=C(CSc1nc2ccccc2c(=O)n1-c1ccc(Cl)cc1)N/N=C/c1ccc(Oc2ccc(Cl)cc2)cc1,54.3%,40.8%,45.3%,93.1%,39.7%,63.5%,33%,-42.3% (active),-2.67% (active),-25.1% (active)
O=C(/C=C/c1ccccc1Cl)Nc1ncc(Cc2cc(Cl)ccc2Cl)s1,30.4%,37.6%,34.1%,48.2%,61.2%,31.3%,36.6%,-16.6% (active),14%,24%
NC1=NC2(CCCC2)N(c2ccc(S(=O)(=O)Nc3nccs3)cc2)C(N)=N1,116%,98.7%,102%,83.6%,104%,103%,93.6%,120%,95.9%,102%
O=C(/C=C/c1ccc(Cl)c(Cl)c1)Nc1ncc(Cc2ccc(Cl)c(Cl)c2)s1,79.2%,69.8%,83.7%,63.5%,95.8%,42.6%,53.9%,99.8%,71.3%,54.8%
O=c1oc2ccc(-c3ccc(F)cc3F)cc2c(=O)n1-c1ccc(Br)cc1F,41%,73.5%,46.2%,84.5%,64.8%,80.5%,61.9%,37.4%,56.3%,57.8%
C=C(C)[C@@H]1CC[C@]2(C(=O)NC3CCCCC3)CC[C@]3(C)[C@H](CC[C@@H]4[C@@]5(C)CC[C@H](N)C(C)(C)[C@@H]5CC[C@]43C)[C@@H]12,105%,90.7%,102%,80.4%,124%,104%,65.4%,118%,79.4%,64.5%
NCCNC(=O)c1cccc(COc2ccccc2NC(=O)c2cc(Cl)c(Cl)[nH]2)c1,106%,94.4%,100%,92.2%,94.2%,100%,81.9%,81.5%,85.8%,89.5%
CCCCc1nc2c(N)nc3ccccc3c2n1Cc1ccc(OC)cc1,71.6%,58.5%,71.5%,40.2%,68.3%,76.9%,52.2%,35.7%,60.2%,36.8%
Cc1ccc([C@H]2c3[nH]c4ccccc4c3C[C@H]3C(=O)N(CCCCCCC(=O)NO)CC(=O)N23)s1,84.9%,69.4%,85.1%,71.9%,64.2%,85.5%,60.3%,76%,22%,12.5%
O=C(CSc1nc2ccccc2c(=O)n1-c1ccc(Cl)c(Cl)c1)Nc1ccc(S(=O)(=O)Nc2ccc(Cl)nn2)cc1,103%,94.5%,96.4%,79.8%,118%,95.3%,82.1%,103%,97%,97.2%
Brc1cc(-c2cc(-c3ccc4c(c3)OC=CO4)[nH]n2)cs1,106%,72.8%,98.8%,71.2%,192%,93.7%,63.8%,87.1%,89.9%,78.7%
CCCCN1C(=O)/C(=c2\sc3n(c2=O)C2C(NN=3)N(CC)C(=O)N2CC)c2cccc(C)c21 (stereo not given),97.6%,46.6%,62%,54.7%,82.9%,47.2%,35.3%,5.04% (active),18.7%,45.1%
C#C[C@]1(O)CC[C@H]2[C@@H]3CC=C4c5sc(Nc6cc(Cl)ccc6OC)nc5CC[C@]4(C)[C@H]3CC[C@@]21C,1.15% (active),22.3%,53.7%,16.1%,48.4%,32.1%,-4.8% (active),-2.08% (active),8.93% (active),1.34% (active)
CC[C@]12CC(C(=O)OC)=C3Nc4ccccc4[C@@]34CCN(C14)[C@@H]1c3cc4c(cc3O[C@@H]1[C@H]2O)NC1=C(C(=O)OC)C[C@@]2(CC)C3N(CC[C@@]143)C[C@H]1O[C@H]12 (stereo not given in full),40.8%,26.1%,31.1%,7.33% (active),6.66% (active),11.1%,8.4% (active),-46.1% (active),12.6%,14%
C#C[C@]1(O)CC[C@H]2[C@@H]3CC=C4c5sc(Nc6cccc(F)c6)nc5CC[C@]4(C)[C@H]3CC[C@@]21C,27.8%,25%,45.6%,17.1%,65.1%,35%,7.13% (active),31.7%,8.66% (active),5.5% (active)
COc1ccc(/C=N/NC(=O)c2c(N)nn(C)c2Nc2ccccc2)cc1,7.07% (active),69.7%,57.6%,51.2%,89.2%,50%,39.8%,33.1%,38.5%,49.4%
CCOC(=O)c1ccccc1NC1=C(Cl)C(=O)c2nc(C)ccc2C1=O,112%,95.1%,88.2%,91.9%,147%,101%,98.6%,87.4%,84.3%,84.8%
Cn1c(SCC(=O)c2ccco2)nc2ccccc2c1=O,106%,55.2%,105%,68.7%,146%,101%,74.7%,144%,98.8%,96%
Cc1nc(N)sc1-c1csc(Nc2ccc(C(F)(F)F)cc2)n1,8.77% (active),27%,29.2%,21.1%,35%,13%,33.9%,82.4%,21.3%,18.3%
COc1cc(-c2nc(-c3ccccc3)[nH]c2-c2ccnc(NCCCNS(=O)(=O)c3cccc(F)c3)n2)ccc1F,105%,80.8%,93.8%,89.2%,137%,88.7%,106%,68.9%,66%,54.4%
CCOC(=O)c1c(N)c(C#N)cn1Cc1ccc(Cl)cc1Cl,94.2%,81.8%,81.2%,59.9%,69.8%,87.4%,62.4%,73.5%,84.6%,65.1%
Brc1ccc(-c2cc(-c3ccc4c(c3)OC=CO4)n[nH]2)s1,97.3%,74.6%,99.1%,87.7%,149%,97.7%,62.9%,90.7%,79.4%,72.6%
O=C(/C=C/c1ccc(F)cc1)Nc1cccc2cccnc12,107%,91.4%,101%,84.1%,147%,105%,91.4%,114%,105%,105%
C#CCOc1ccccc1/C=N/Nc1nc(-c2ccc(Cl)cc2)cs1,102%,77.5%,93.8%,75.9%,145%,95.3%,92%,81.4%,96.6%,90.8%
CN1CCN(Cc2ccc(NC(=O)c3cncc(C#Cc4cnc5ccc(OCCCS(C)(=O)=O)nn45)c3)cc2C(F)(F)F)CC1,-82% (active),-10.7% (active),-15.8% (active),-12.9% (active),-6.6% (active),-16.1% (active),-14% (active),-90.9% (active),6.43% (active),2.88% (active)
O=C(/C=C/c1ccccc1)c1cccc(O)c1,108%,98.6%,98.8%,76.2%,108%,106%,91.5%,105%,77.8%,85.2%
